S2 tox – reduces viability in counter-screen for ATXN expression inhibitors; Potency, µM (highest dose often 56.7 µM), actives largely listed as cytotoxic; AID 651635; S2 cells (HEK-293 line with an ATXN2-luciferase reporter) viability, CellTiter-Fluor protease fluorescence, 24 h; actives 0.49% (n = 400,000); note: nearly all actives have a fitted effect of over 40% in size
A549 tox – kills or reduces viability of A549 cells in Nrf2 counter-screen; A549 ARE-Fluc cells, CellTiter-Fluor viability, 18-24 h; Potency, µM (top dose mostly 46 µM), usual class: inhibitors; actives 0.16% (n = 390,000); AID 504648
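A549 ARE_Fluc cells in 5% FBS OPTI-MEM were exposed to compounds in concentration-response for 18-24 h at 37 deg C. Viability was read by CellTiter-Fluor fluorescence (Ex 405/Em 525) after 30 min, before the luciferase read.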
HepG2 tox – kills HepG2 cells in TGF-b inhibitor counter-screen | HepG2 CAGA-GFP viability, ATP luminescence, 18 h | Potency, µM (titrated, usually from 46.1 µM), hits mostly cytotoxic | actives 0.76% (n = 410,000) | AID 588856
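CellTiter-Glo luminescence gave cytotoxicity after 18 hours at 37 degrees C. The cells were HepG2 CAGA-GFP in 1% FBS DMEM, stimulated with 500 pg/mL TGF-beta after compound addition. %Activity was normalised to no-cell wells (complete cell-killing) and DMSO (no toxicity), and curves were fitted and classified.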
TGFb SMAD3 inh – TGF-b pathway inhibition; HepG2 CAGA-GFP TGF-b/SMAD3 reporter, GFP fluorescence, 18 h; TGF-beta stimulated, 500 pg/mL final; Potency, µM (series often up to 46.1 µM), usual class: inhibitors; actives 1.2% (n = 410,000); AID 588855; note: nearly all actives have a fitted effect of over 65% in size
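Inhibition was scored as loss of TGF-beta-induced (500 pg/mL final, 18 hours, 37 degrees C) GFP in HEPG2 cells carrying a CAGA-GFP reporter, in DMEM with 1% FBS. Well GFP was summed per cell; Activity was normalised to unstimulated and stimulated DMSO wells, then concentration-response fitting.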
ATXN2 expr inh – reduces ATXN2 reporter expression in HEK-293 cells; Potency, µM (titrated, usually from 57 µM), actives largely listed as inhibitors; actives 0.72% (n = 360,000); AID 1745845; HEK-293 ATXN2-luciferase reporter, luminescence, 24 h; note: nearly all actives have a fitted effect of over 55% in size
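qHTS (up to 57 uM final) was run with 24 h compound exposure of reporter cells at 37 °C. Each well was multiplexed: SteadyGlo luminescence measured ATXN2-luciferase expression after a fluorogenic Gly-Phe-AFC viability readout (25 uM final).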
Nrf2 block – blocks Nrf2 signaling | A549 ARE-Fluc reporter, luciferase luminescence, 18-24 h | Potency, µM (titrated, usually from 46 µM), usual class: inhibitors | actives 2.1% (n = 360,000) | AID 504444; note: nearly all actives have a fitted effect of over 60% in size
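In this cell-based qHTS, ARE-driven firefly luciferase in A549 cells reports Nrf2 activity; the luminescent signal after BugLite lysis is the measured value, with a prior CellTiter-Fluor read for cell health.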
Of the large screens only hits and unclear results are named; the others gave an inactive call. The list is not random: actives were taken first. Their share in the collection is about 3.8%. Calls come from the whole dose curve; as a rule, active = well fitted curve in the direction sought with a large enough effect; inconclusive = small, poorly fitted or top-dose-only effect, or another doubt; inactive = no such curve, though single readings can be large; an effect the other way counts as inactive or inconclusive.

O=C(CC1SC(=O)N(c2ccccc2)C1=O)Nc1ccc(Br)cc1 (centres undefined)	S2 tox inconclusive, Nrf2 block inconclusive
Cc1cn(CC(=O)NCC(C)c2ccccc2)c(=O)[nH]c1=O (centres undefined)	none
Cc1ccc(-c2nnc(Nc3cccc(O)c3)c3ccccc23)cc1S(=O)(=O)N1CCOCC1	S2 tox inconclusive, A549 tox inconclusive, TGFb SMAD3 inh inconclusive, ATXN2 expr inh inconclusive, Nrf2 block 16µM
CC1(C)CC(=O)C=C(C(=O)N2CCCC(C(=O)c3cc(F)ccc3F)C2)O1 (centres undefined)	none (no result: A549 tox, ATXN2 expr inh, Nrf2 block)
CC(=O)c1c(C(C)=O)c(C)n(-c2nc(-c3ccc(C)c(C)c3)c(C)s2)c1C	Nrf2 block 13µM
Cc1nc(NCc2ccco2)c2cn[nH]c2n1	Nrf2 block 23µM
CCOc1ccc(NCc2cccn2-c2nnc(N3CCC(C(=O)NCCCN4CC(C)CC(C)C4)CC3)s2)cc1 (centres undefined)	S2 tox inconclusive, TGFb SMAD3 inh inconclusive, ATXN2 expr inh 32µM
Cc1cccc(Oc2nc(-c3ccccn3)nc3ccccc23)c1	S2 tox inconclusive, HepG2 tox 11.2µM, TGFb SMAD3 inh inconclusive
CCOc1ccc(CCNC(=O)CCn2ccc3cc(S(=O)(=O)N4CCCC4)ccc32)cc1	TGFb SMAD3 inh inconclusive, Nrf2 block 26µM
Cc1ccc(Nc2nc(N)c([N+](=O)[O-])c(NCCO)n2)cc1C	TGFb SMAD3 inh inconclusive
C=CCN1C2CCCC1CC(NC(=O)Nc1cc(C)cc(C)c1)C2 (centres undefined)	Nrf2 block inconclusive
COc1ccc(CCNC(=O)c2ccc(CS(=O)(=O)c3ccc(Cl)cc3)o2)cc1OC	ATXN2 expr inh inconclusive, Nrf2 block inconclusive
Cc1ccc(-c2csc(N3CCC[C@@H]3C(=O)NCCn3c(C(F)(F)F)nc4ccccc43)n2)cc1	S2 tox inconclusive, TGFb SMAD3 inh inconclusive, ATXN2 expr inh inconclusive, Nrf2 block inconclusive
NC1(Cc2ccc(Cl)cc2)CCN(c2ncnc3[nH]ccc23)CC1	ATXN2 expr inh 27µM (no result: S2 tox, A549 tox, HepG2 tox, TGFb SMAD3 inh, Nrf2 block)
Cc1cc(C)c2c(C)nn(C3CCCCC3)c2n1	none
O=C(/C=C/c1ccccc1Cl)Nc1cccc(S(=O)(=O)NC2=NCCCCC2)c1	S2 tox inconclusive, A549 tox inconclusive, TGFb SMAD3 inh inconclusive, Nrf2 block 9.2µM
CCOC(=O)c1ccc(NC(=O)c2c(NCc3sccc3C)sc3c2CCC(C)C3)cc1 (centres undefined)	S2 tox inconclusive, TGFb SMAD3 inh 14µM (no result: Nrf2 block)
Cc1cccc(CS(=O)(=O)c2nnc([C@H](Cc3ccccc3)NC(=O)OC(C)(C)C)o2)c1	S2 tox 8.91µM, TGFb SMAD3 inh inconclusive, ATXN2 expr inh 7.94µM (no result: Nrf2 block)
Nc1ncnc2c1c(-c1cnc3[nH]ccc3c1)nn2C1CCCC1	ATXN2 expr inh 19.3µM (no result: S2 tox, A549 tox, HepG2 tox, TGFb SMAD3 inh, Nrf2 block)
COC(=O)C(C)NC(=O)C12CC3CC(C1)CC(c1ccc(C)cc1)(C3)C2 (centres undefined)	TGFb SMAD3 inh inconclusive
CCN(C(=O)CN1CCN(S(=O)(=O)c2cc(Cl)ccc2Cl)CC1)c1c(N)n(Cc2ccccc2)c(=O)[nH]c1=O	none
COc1ccc(-c2nc(CSCC(=O)N3CCN(c4cccc(C)c4C)CC3)c(C)o2)cc1OC	S2 tox 31.6µM, ATXN2 expr inh inconclusive (no result: Nrf2 block)
CCn1c2ccc(C)cc2c2nnc(NN)nc21	TGFb SMAD3 inh 14.1µM
O=C1c2ccccc2C(=O)c2c(NCCCN(CCO)CCO)cccc21	A549 tox inconclusive, TGFb SMAD3 inh inconclusive, Nrf2 block inconclusive (no result: S2 tox)
Cc1ccc(OC(=O)N(C)C[C@@H]2OCc3cn(nn3)CCCC(=O)N([C@@H](C)CO)C[C@H]2C)cc1	none (no result: A549 tox, Nrf2 block)
CCOc1ccccc1/C=C(/NC(=O)c1ccccc1)C(=O)N1CCCCC1	S2 tox inconclusive
Cc1ccc(C)c(N2CCN(C(=O)C3CCCN(c4ncnc5c4nc4n5CCCCC4)C3)CC2)c1 (centres undefined)	S2 tox inconclusive, TGFb SMAD3 inh 18µM, ATXN2 expr inh inconclusive, Nrf2 block 15µM
CCc1ccc(CNC(=O)c2cc3c(C)nc4ccccc4c3o2)cc1	S2 tox inconclusive, TGFb SMAD3 inh inconclusive, ATXN2 expr inh 20µM, Nrf2 block 15µM
COc1ccc(CCNC(=O)COc2ccc(S(=O)(=O)NC3CCCCC3)cc2Cl)cc1	A549 tox inconclusive, TGFb SMAD3 inh 14µM, ATXN2 expr inh inconclusive, Nrf2 block 21µM (no result: S2 tox)
COc1ccc(-c2csc(NC(=O)c3ccccc3F)c2C(=O)O)cc1	Nrf2 block 13µM
CCOC(=O)c1c(NC(NC(=O)C(C)C)C(Cl)(Cl)Cl)sc2c1CCC2 (centres undefined)	A549 tox inconclusive, TGFb SMAD3 inh inconclusive, Nrf2 block 23.1µM
O=C(NCc1ccccn1)c1ccc(COc2ccc(Cl)cc2)o1	Nrf2 block 23µM
N=C1S/C(=C\c2ccc(-c3cccc(Cl)c3)o2)C(=O)N1c1nccs1	S2 tox 5.62µM, A549 tox inconclusive, TGFb SMAD3 inh inconclusive, ATXN2 expr inh 3.55µM, Nrf2 block 8.2µM
O=C(N/N=C/c1cc2c(cc1[N+](=O)[O-])OCO2)c1ccc2c(c1)OCO2	none
Cc1ccc(OCCC(=O)OCC(=O)Nc2ccc(C)c(S(=O)(=O)N3CCOCC3)c2)cc1	none
CC(NC(=O)C1CCOCC1)c1nnc2n1CCN(Cc1ccc3cccnc3c1)CC2 (centres undefined)	none (no result: A549 tox, HepG2 tox, TGFb SMAD3 inh, ATXN2 expr inh, Nrf2 block)
CC(=O)N1N=C(c2ccccc2)OC12CCCC2	none
CCOC(=O)c1cnc(Nc2nc3ccccc3o2)nc1CSc1nnc(C)s1	A549 tox inconclusive, Nrf2 block inconclusive
N=c1n(CCO)c2ccccc2n1CCOc1ccc(F)cc1	none
COc1ccccc1NCC(=O)N/N=C/c1c(O)ccc2ccccc12	ATXN2 expr inh 2.51µM, Nrf2 block inconclusive
CCOP(=O)(OCC)C(Cc1ccc(OC)c(OC)c1)N=C(c1ccccc1)c1ccccc1 (centres undefined)	none (no result: A549 tox, Nrf2 block)
CCCSc1cc(NCCOC(=O)CCC)c([N+](=O)[O-])c2nonc12	S2 tox inconclusive, A549 tox inconclusive, TGFb SMAD3 inh inconclusive
